# Reference: the supplement of paper PMC6555819
# Assays:
# Assay in all cases: PBM binding z-score (relative to random genomic background probes); higher = stronger binding; sequences stand for … in GC…GCGATTGACAGCGTAGAATGAAGG
# [1] = tested on: FXR:RXRa (NR concentration 270 nM, RXRa partner concentration 90 nM)
# In short: (§1)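 Each nuclear receptor dimer, without ligand, was incubated for 1 h on custom Agilent 4×180K protein-binding microarrays. Binding was detected with antibodies against each partner (one per run), and scanned fluorescence was regression-normalized. The binding z-scores are referenced to random human genomic background probes.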
# [2] = tested on: LXRa:RXRa (NR concentration 270 nM, RXRa partner concentration 90 nM)
# In short: as §1
# [3] = tested on: LXRa homodimer (NR concentration 270 nM)
# In short: as §1
# [4] = tested on: LXRb:RXRa (NR concentration 270 nM, RXRa partner concentration 90 nM)
# In short: as §1
# [5] = tested on: LXRb homodimer (NR concentration 270 nM)
# In short: as §1
# [6] = tested on: PPARa:RXRa (NR concentration 270 nM, RXRa partner concentration 90 nM)
# In short: as §1
# [7] = tested on: PPARg:RXRa (NR concentration 180 nM, RXRa partner concentration 90 nM)
# In short: as §1
# [8] = tested on: PPARg:RXRa 270nM:90nM, anti-RXR (NR concentration 270 nM, RXRa partner concentration 90 nM)
# In short: as §1
# [9] = tested on: PPARg:RXRa 30nM:10nM, anti-RXR (NR concentration 30 nM, RXRa partner concentration 10 nM)
# In short: as §1
# [10] = tested on: PPARg:RXRa 90nM:30nM, anti-RXR (NR concentration 90 nM, RXRa partner concentration 30 nM)
# In short: as §1
# [11] = tested on: PPARg:RXRa DBDmut IVT, anti-RXR (DBD mutation: RXRa K156A/R161A, NR concentration 270 nM, RXRa partner concentration 90 nM)
# In short: as §1
# [12] = tested on: PPARg:RXRa IVT, anti-PPARg (NR concentration 270 nM, RXRa partner concentration 90 nM)
# In short: as §1
# [13] = tested on: PPARg DBDmut:RXRa IVT, anti-PPARg (DBD mutation: PPARg1 K132A/R137A, NR concentration 270 nM, RXRa partner concentration 90 nM)
# In short: as §1
# [14] = tested on: PPARg DBDmut IVT, anti-PPARg (DBD mutation: PPARg1 K132A/R137A, NR concentration 270 nM)
# In short: as §1
# [15] = tested on: PPARg homodimer (NR concentration 180 nM)
# In short: as §1
# [16] = tested on: PXR:RXRa (NR concentration 270 nM, RXRa partner concentration 90 nM)
# In short: as §1
# [17] = tested on: PXR homodimer (NR concentration 270 nM)
# In short: as §1
# [18] = tested on: RARa:RXR (NR concentration 270 nM, RXRa partner concentration 90 nM)
# In short: as §1
# [19] = tested on: RARa homodimer (NR concentration 270 nM)
# In short: as §1
# [20] = tested on: RARb:RXRa (NR concentration 270 nM, RXRa partner concentration 90 nM)
# In short: as §1
Sequence,PBM binding z-score [1],PBM binding z-score [2],PBM binding z-score [3],PBM binding z-score [4],PBM binding z-score [5],PBM binding z-score [6],PBM binding z-score [7],PBM binding z-score [8],PBM binding z-score [9],PBM binding z-score [10],PBM binding z-score [11],PBM binding z-score [12],PBM binding z-score [13],PBM binding z-score [14],PBM binding z-score [15],PBM binding z-score [16],PBM binding z-score [17],PBM binding z-score [18],PBM binding z-score [19],PBM binding z-score [20]
CGTCCAATGTCAAGGTCAGTGAAAGAGACTCGAA,2.47,1.92,0.422,1.76,0.286,2.67,0.791,1,-0.104,0.482,0.498,1.27,0.404,-0.348,2.25,2.17,0.697,2.26,0.775,3.69
GCAGACAGGTGAAACGCACGTAACTCAGGGTGGC,-0.552,-0.392,-0.524,-0.277,-0.898,0.511,0.771,0.0365,-0.437,-0.223,0.74,0.58,0.226,-0.35,-0.768,-0.397,-0.419,-0.0418,-0.719,0.539
CGTACTGGGCCATTCAGAGGTCATTGATCATATG,3.16,4.58,6.56,3.9,0.57,3.88,2.45,3.25,0.848,2.44,5.14,4.46,0.379,0.367,2.72,4.91,2.51,4.76,1.17,3.18
TGTCAAAGTTCAACGGTAACGTAAGTATCCACAC,6.73,5.85,4.19,3.92,1.33,5.05,8.27,7.38,5.3,6.83,0.0114,4.34,1.07,1.67,3.02,4.77,3.78,4.08,1.62,5.03
GTACCAGGGTGAATAGGTCGTTGATGAGTAGGCG,0.645,0.813,-0.254,0.582,-0.461,2.09,1.15,1.61,0.0734,0.776,0.914,2.01,-0.169,-0.469,0.791,0.92,0.246,1.86,0.108,1.24
ACTATTAGTTGAGACGAGGCCAACCGATAGGTTG,0.859,0.188,0.0694,-0.0266,0.238,0.13,0.24,-0.0513,-0.341,-0.176,-0.553,0.338,-0.0845,1.03,0.634,0.673,0.177,0.671,0.555,0.81
TTACCAGGGTGAAGGTCGTTGATCCCTCTGTAGA,1.98,1.73,-0.022,1.44,-0.184,3.62,6.75,6.39,4.84,6.33,1.33,3.97,0.161,-0.0741,1.08,1.6,0.104,1.86,-0.0972,1.69
GGAACGAGGGCGTTCGAGTTGATAGCATGGCGAT,-0.0904,-0.232,-0.938,-0.656,-0.964,-0.0431,0.127,-0.547,-0.579,-0.797,1.14,0.591,-1.48,-0.922,-0.718,1.88,0.811,0.317,-0.727,0.422
TCTTGTAGATCTAGCAGGTTAAGAAAGCCTGAGT,0.335,0.398,-0.285,0.453,-0.499,0.695,-0.571,1.22,2.48,1.86,1.5,0.0743,0.126,0.6,-0.214,0.527,0.101,0.57,0.175,0.0972
GCATATAGGCAATACAAGGTGAAAGTCCGATTGT,0.177,0.0524,-0.175,0.343,-0.636,1.12,0.804,0.669,0.415,0.712,1.94,1.46,0.326,-0.0602,-0.222,0.231,0.012,0.876,-0.301,0.172
CGAACTAGGTCAGAACAGAACAGTGAAGGATGAT,0.766,0.278,-0.166,0.401,-0.644,2.7,5.43,4.46,1.89,3.74,7.54,7.16,1.34,0.4,0.811,-0.0344,0.00344,0.194,-0.0462,2.8
TCTTGTAAATCAAAGGTTAAGAAAGCCGAAGCCT,1.34,2.53,0.811,1.94,0.621,3.08,3.23,5.39,4.93,5.88,1.48,1.25,0.212,0.506,1.05,1.42,-0.311,2.32,0.632,1.87
TCATATAGGTAAAAGGTGAGAGTCGGTGTGGTAA,1.07,1.56,-0.0844,1.55,0.0234,4.75,8.85,8.5,7.77,10,5.3,4.91,2.38,1.33,1.91,1.43,0.171,2.43,1.17,1.77
TCTTGTAGTTCAAGCAGGTTAAGAAAGCCTGAGT,1.59,1.72,0.316,1.5,-0.0715,2.02,-0.535,1.65,2.53,1.94,1.37,0.625,-0.45,-0.0561,0.815,2.26,1.78,1.59,0.00762,2.3
